PubChem BioAssay (NCI)
This is part of a sample that, as a whole, favours compounds with a hit. Of some 83,000 tested, about 20% had one in any assay.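 Growth was measured after 48 h exposure to one concentration of compound in 96-well plates. Values under 10 count as active.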 A number with no mark means an inactive call. Activity calls are given as the source filed them.

Assays:
Assay in all cases: NCI-60 one-dose screen, 48 h (100 = growth as untreated, 0 = no growth, -100 = all killed)
Details in all cases: 10 µM unless noted
SK-MEL-2 melanoma = tested on: SK-MEL-2 melanoma
EKVX NSCLC = tested on: EKVX NSCLC
SN12C renal = tested on: SN12C renal
UO-31 renal = tested on: UO-31 renal
TK-10 renal = tested on: TK-10 renal
ACHN renal = tested on: ACHN renal
CAKI-1 renal = tested on: CAKI-1 renal
A498 renal = tested on: A498 renal
MOLT-4 leukemia = tested on: MOLT-4 leukemia
CCRF-CEM leukemia = tested on: CCRF-CEM leukemia

| Compound | growth (SK-MEL-2 melanoma) | growth (EKVX NSCLC) | growth (SN12C renal) | growth (UO-31 renal) | growth (TK-10 renal) | growth (ACHN renal) | growth (CAKI-1 renal) | growth (A498 renal) | growth (MOLT-4 leukemia) | growth (CCRF-CEM leukemia) |
| --- | --- | --- | --- | --- | --- | --- | --- | --- | --- | --- |
| NNC(=O)CCCCl | 105% | 98.6% | 102% | 90.5% | 111% | 114% | 107% | 117% | 120% |  |
| C/C(O)=C(/C=N/C(=S)Nc1ccccc1)C(=O)Nc1ccccc1C | 114% | 96.6% | 94.8% | 89.7% | 110% | 103% | 101% | 86.1% | 96.9% |  |
| CCC(=O)Oc1c(C)cc(O)c2ccccc12 | 90.4% | 97% | 93.3% | 51.8% | 132% | 77.5% | 95.1% | 101% | 64% |  |
| CN(C)Cc1ccccn1 | 107% | 99.5% | 100% | 87.8% | 105% | 102% | 96.8% |  | 107% |  |
| Oc1ccc(CCC2CCNc3ccccc32)cc1 (stereo not drawn) | 86.7% | 53.5% | 86% | 78.9% | 93.2% | 66.9% |  | 69.2% | 84.8% | 69.1% |
| COC(=O)c1ccc([N+](=O)[O-])c(C)c1 | 116% | 109% | 109% | 79.9% | 128% | 97.1% |  | 79.5% | 112% | 4.56% (active) |
| C=C(C)COc1ccc(C(C)(C)C)cc1 | 101% | 98.9% | 103% | 95.3% | 97.1% | 105% |  | 105% | 111% | 103% |
| COc1ccc(C(=O)/C(=N/Nc2ccccc2)c2ccc(OC)cc2)cc1 | 96.2% | 91.7% | 91.5% | 71.4% | 112% | 96.1% |  |  | 85% |  |
| Nc1ccccc1SC1CC(=O)N(c2ccc(Cl)c(Cl)c2)C1=O (stereo not drawn) | 12.9% | 86.4% | 115% | 72.6% | 137% | 108% |  | 84.8% | 109% |  |
| Nc1ncnc2c1ncn2C1OC(CO)C2OC21 (stereo not drawn) | 95.2% | 105% | 95.7% | 100% | 99% |  | 106% | 85.4% | 111% | 105% |
| O=Cc1c(O)c2ccccc2[nH]c1=O | 106% | 113% | 92.3% | 81.6% | 106% | 91.5% |  | 119% | 104% | 108% |
| CC(=O)O[C@H]1CC[C@]2(C)C3=C(C(=O)C[C@H]2C1(C)C)[C@]1(C)CC[C@H]([C@H](C)CCC(=O)O)[C@@]1(C)CC3=O | 95.3% | 90.8% | 106% | 92.2% | 98.4% | 103% |  | 84.9% | 98% | 98.9% |
| COc1ccc(Nc2cc(Cl)ccc2C(=O)O)cn1 | 115% | 130% | 93.2% | 88.9% | 156% | 108% |  | 90.9% | 93.5% | 96.3% |
| CCCCCC#CC(=O)O | 107% | 99.8% | 105% | 81.5% | 104% | 97.1% |  | 105% | 101% | 102% |
| CC(=O)[C@@]1(O)CC[C@H]2[C@@H]3CC[C@@H]4CC(=O)CC[C@]4(C)[C@H]3[C@@H](O)C[C@@]21C | 99.7% | 88.9% | 95.4% | 91.7% | 97.2% | 101% |  | 88.6% | 94.5% | 94.1% |
| Cc1cc(C(=O)c2ccccc2)cc(C)c1O | 118% | 112% | 106% | 84% | 123% | 99.8% |  | 98% |  | -22.1% (active) |

| Compound | growth (SK-MEL-2 melanoma) | growth (EKVX NSCLC) | growth (SN12C renal) | growth (UO-31 renal) | growth (TK-10 renal) | growth (ACHN renal) | growth (CAKI-1 renal) | growth (A498 renal) | growth (MOLT-4 leukemia) | growth (CCRF-CEM leukemia) |
| --- | --- | --- | --- | --- | --- | --- | --- | --- | --- | --- |
| CCOC(=O)c1c[nH][nH]c1=O | 94.1% | 116% | 104% | 93.7% | 111% | 106% |  | 98.5% | 106% | 107% |
| Nc1nc(Cl)cc(Cl)n1 | 96% | 103% | 110% | 95.2% | 93.6% |  | 102% | 118% |  | 108% |
| CC(=O)Nc1ccc(/C=C2\SC(=S)N(/C=C(\C(C)=O)C(N)=O)C2=O)cc1 | 87.7% | 94.2% | 95.5% | 68.4% | 97.4% |  | 98.3% | 101% |  | 91.1% |
| OCC1CCC(O)C(CO)N1 (stereo not drawn) | 129% | 92.3% | 103% | 90.8% | 121% | 100% |  | 91.5% | 106% |  |
| O=C(O)CCCCCNC(=O)OCc1ccccc1 | 119% | 98.1% | 97% | 72.9% | 109% | 101% |  | 103% | 110% | 0.55% (active) |
| CCOc1ccncc1[N+](=O)[O-] | 104% | 104% | 110% | 99.9% | 104% | 115% |  | 121% | 102% | 109% |
| Cn1c(=O)c2nc3c(=O)n(C)c(=O)n(C)c3nc2n(C)c1=O | 110% | 93.9% | 106% | 82.1% | 128% | 101% |  | 126% | 84.9% | 104% |
| CC1CCC(C)(C)c2ccccc21 (stereo not drawn) | 106% | 96.3% | 99.5% | 91.5% | 104% | 98.4% | 96.5% |  | 116% |  |
| Cc1c(Cl)cccc1N=C=S | 99.5% | 89.1% | 99.9% | 81.1% | 106% |  | 88.8% | 117% | 109% | 94.6% |
| C[n+]1c(/C=C\C=C\N2CCCCC2)sc2ccccc21 | -51.1% (active) | 5.77% (active) | 7.71% (active) | 52.1% | 22% | 66.2% |  | 43.5% | -9.41% (active) | 8.73% (active) |
| CCCCOC(=O)c1ccc(NC(=O)CCl)cc1 | 62.3% | 86% | 18.3% | 57.9% | 92% | -17.1% (active) |  | 99.2% | 0.49% (active) | -15% (active) |
| NC(CCl)=NCC12CC3CC(CC(C3)C1)C2 | -44.6% (active) | -7.97% (active) | 9.41% (active) | -98.5% (active) | -2.27% (active) | 11.8% |  | 33% | 27.4% | -15.8% (active) |
| CC(=O)Nc1ncc(S(=O)(=O)c2ccc([N+](=O)[O-])cc2)s1 | 119% | 114% | 104% | 79.4% | 105% | 115% |  |  | 102% | 101% |
| CCNC(=O)Oc1ccc[nH]c1=O | 107% | 103% | 104% | 86.6% | 110% | 100% |  | 116% |  | 99% |
| CCC(=O)Oc1ccc2ccccc2c1 | 95.2% | 95.7% | 91% | 71.6% | 105% | 98.7% |  | 82.7% | 99% | 89.8% |
